# Measured values as given in PubChem BioAssay.
# Calls of active or inactive are those of the source.
# Tests used:
# Albumin (Bos taurus) = Albumin (Bos taurus) (UniProt P02769); test: compounds binding labelled BSA control protein – biochemical, small-molecule microarray, Alexa647 label, 635/667 nm fluorescence, artefact control for SMM control protein annotation, profiling panel (AID 1118); conditions: BSA-A647 binding, fluorescence 635 nm, higher = more signal;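 note: score merges 667 nm emission intensity and signal-to-noise per printed compound spot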
# [1] = probe aXIP binding to arrayed compounds – biochemical, NeuroSMM set, 635/667 nm fluorescence, primary screen (AID 1119); conditions: small-molecule microarray, higher = more signal, called active from +8 up or from −8 down;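 note: probe is the protein aXip251-270 applied at 1 µg/mL to compound-printed slides; binding of probe to printed compounds measured as 667 nm fluorescence plus signal to noise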
# [2] = probe aNOTCH3 binding on compound microarray – biochemical, small-molecule microarray, 635/667 nm fluorescence, primary screen (AID 1120); conditions: higher = more signal;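 note: probe is a biotin-tagged antibody raised against NOTCH3 rather than NOTCH3 protein; score merges spot fluorescence near 667 nm with spot signal to noise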
# [3] = probe aNOTCH2 binding on compound microarray – biochemical, small-molecule microarray, 635/667 nm fluorescence, primary screen (AID 1121); conditions: higher = more signal;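 note: score merges feature fluorescence read at 667 nm with its signal to noise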
# [4] = molecular target: Carbonic anhydrase 2 (Homo sapiens) (UniProt P00918); test: compounds binding carbonic anhydrase 2 – biochemical, small-molecule microarray, Alexa647-labelled CAII, profiling panel (AID 1122); conditions: CAII-A647 binding fluorescence, higher = more signal
# [5] = COS7 lysate on small-molecule microarray, probe aHis, 635 nm (AID 1123); conditions: COS7 cell lysate, fluorescence, higher = more signal;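 note: z-score combines 667nm fluorescence intensity with signal-to-noise per printed compound spot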
# [6] = probe aLAP1 signal on lysate-treated microarray – cell lysate, small-molecule microarray, COS7 lysate, primary screen (AID 1124); conditions: probe aLAP1, fluorescence, higher = more signal;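 note: lysate comes from COS7 cells expressing LAP1 and is applied at 0.3 µg/mL; score merges spot fluorescence near 667 nm with signal-to-noise over triplicate slides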
# Sam68 (KHDRBS1) = test: compounds binding KHDRBS1 protein – biochemical, small-molecule microarray, 635 nm fluorescence, primary screen (AID 1125); conditions: higher = more signal;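 note: score merges 667 nm channel intensity with signal to noise over triplicate slides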
# [7] = test system: Chordin-like protein 2 (CHRDL2); test: compounds binding chordin-like 2 – biochemical, small-molecule microarray, 635 nm fluorescence, primary screen (AID 1126); conditions: fluorescence 635 nm, higher = more signal;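 note: printed compound slides probed with Chrdl2 protein at 4 µg/mL for 1 h at 4 C; score merges 667 nm emission intensity with signal to noise over three replicate slides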
# [8] = molecular target: Concanavalin-A (Canavalia ensiformis) (UniProt P02866); test: compounds binding concanavalin A lectin – biochemical, small-molecule microarray, Alexa647 label, 635 nm, artefact control for SMM control protein annotation, primary screen (AID 1127); conditions: ConA-A647 binding fluorescence, higher = more signal;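 note: z combines 667 nm emission intensity with signal-to-noise across three replicate slides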
# [9] = compounds binding Alexa647 anti-His antibody – biochemical, small-molecule microarray, 635 nm fluorescence, artefact control for SMM control protein annotation, primary screen (AID 1128); conditions: higher = more signal;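 note: score merges feature fluorescence with signal-to-noise for each printed compound spot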
# [10] = test system: Human papillomavirus type 1a E7 protein (residues 1-88); test: HPV1a E7 small-molecule binders, primary screen, biochemical, small-molecule microarray, residues 1-88, 635 nm (AID 1129); conditions: small-molecule microarray binding, fluorescence 635 nm; higher = more signal
# [11] = molecular target: Focal adhesion kinase 1 (Homo sapiens) (UniProt Q05397); test: PTK2 protein binding on printed compound slides – biochemical, small-molecule microarray, 635/667 nm fluorescence, BSA, DTT, primary screen (AID 1130); conditions: 635 nm fluorescence, higher = more signal;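 note: composite of spot emission at 667 nm and signal to noise over triplicate slides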
# [12] = test system: Fibrinogen (Alexa647-labelled); test: Alexa647-fibrinogen binding to printed small molecules – biochemical, small-molecule microarray, 635/667 nm fluorescence, artefact control for SMM control-protein annotation, profiling panel (AID 1131); conditions: fibrinogen-A647 binding fluorescence, higher = more signal;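 note: z-score merges 667 nm fluorescence with per-spot signal-to-noise over triplicate slides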
# [13] = molecular target: Follistatin (Homo sapiens) (UniProt P19883); test: FST protein binding to printed compounds – biochemical, small-molecule microarray, 635/667 nm fluorescence, primary screen (AID 1132); conditions: 635 nm fluorescence, higher = more signal
# [14] = molecular target: Fibroblast growth factor 2 (Homo sapiens) (UniProt P09038); test: basic fibroblast growth factor binding to printed compounds – biochemical, small-molecule microarray, 635/667 nm fluorescence, primary screen (AID 1133); conditions: FGF2, fluorescence 635/667, higher = more signal
# [15] = JC-1 mitochondrial potential readout, lung cancer cells – cell-based, A549, JC-1 fluorescence, basal, 24 h, 100 nL, profiling panel (AID 1138); conditions: higher = more signal;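 note: A549 lung adenocarcinoma cells under basal conditions with no added stimulus; test concentration not given here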
# Lefty1 = Lefty1 protein binding to printed compounds – biochemical, small-molecule microarray, 635/667 nm fluorescence, primary screen (AID 1139); conditions: fluorescence 635/667, higher = more signal
# [16] = test system: wheat germ agglutinin (Triticum aestivum), Alexa647-labelled; test: Alexa647-WGA lectin binding to printed small molecules – biochemical, small-molecule microarray, 635/667 nm fluorescence, artefact control for SMM control-protein annotation, profiling panel (AID 1140); conditions: WGA-A647 binding, 635 nm fluorescence, higher = more signal;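 note: score merges 667 nm feature emission with signal to noise over triplicate slides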
# [17] = molecular target: Luciferin 4-monooxygenase (Photinus pyralis) (UniProt P08659); test: inhibition of purified Photinus pyralis luciferase – biochemical, luminescence, purified enzyme, 2006 set, primary screen (AID 1141); conditions: purified firefly luciferase, SteadyGlo luminescence, 30 min; higher = more signal, called active from +8 up or from −8 down;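 note: cell-free assay with purified firefly luciferase at 100 ng per well in PBS; test concentration not given here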
# Chain of Luciferin 4-monooxygenase (Photinus pyralis) (P08659 whole entry, looked up): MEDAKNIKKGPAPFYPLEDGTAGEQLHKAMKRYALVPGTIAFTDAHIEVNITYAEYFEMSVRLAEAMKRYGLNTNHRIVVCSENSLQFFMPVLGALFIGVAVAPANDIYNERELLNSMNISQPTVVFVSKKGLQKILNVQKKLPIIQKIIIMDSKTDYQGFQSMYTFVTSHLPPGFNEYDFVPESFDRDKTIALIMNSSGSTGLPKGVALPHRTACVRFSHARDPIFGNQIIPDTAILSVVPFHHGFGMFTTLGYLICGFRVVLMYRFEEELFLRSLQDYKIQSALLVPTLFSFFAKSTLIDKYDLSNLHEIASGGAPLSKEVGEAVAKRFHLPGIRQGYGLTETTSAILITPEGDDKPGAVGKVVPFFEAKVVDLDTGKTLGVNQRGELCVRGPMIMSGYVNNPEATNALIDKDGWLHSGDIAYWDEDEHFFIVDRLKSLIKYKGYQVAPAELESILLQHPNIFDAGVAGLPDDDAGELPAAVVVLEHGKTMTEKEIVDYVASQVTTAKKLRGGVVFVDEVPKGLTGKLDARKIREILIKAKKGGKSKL
# Chain of Fibroblast growth factor 2 (Homo sapiens) (P09038 whole entry, looked up): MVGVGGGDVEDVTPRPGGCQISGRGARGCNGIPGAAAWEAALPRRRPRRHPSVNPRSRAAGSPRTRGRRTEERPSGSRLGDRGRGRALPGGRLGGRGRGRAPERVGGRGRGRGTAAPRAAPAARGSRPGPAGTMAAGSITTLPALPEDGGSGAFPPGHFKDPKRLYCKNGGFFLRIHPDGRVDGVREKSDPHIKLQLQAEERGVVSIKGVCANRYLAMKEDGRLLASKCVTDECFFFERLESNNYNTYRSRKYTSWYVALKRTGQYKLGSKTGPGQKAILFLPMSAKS
# Chain of Focal adhesion kinase 1 (Homo sapiens) (Q05397 whole entry, looked up): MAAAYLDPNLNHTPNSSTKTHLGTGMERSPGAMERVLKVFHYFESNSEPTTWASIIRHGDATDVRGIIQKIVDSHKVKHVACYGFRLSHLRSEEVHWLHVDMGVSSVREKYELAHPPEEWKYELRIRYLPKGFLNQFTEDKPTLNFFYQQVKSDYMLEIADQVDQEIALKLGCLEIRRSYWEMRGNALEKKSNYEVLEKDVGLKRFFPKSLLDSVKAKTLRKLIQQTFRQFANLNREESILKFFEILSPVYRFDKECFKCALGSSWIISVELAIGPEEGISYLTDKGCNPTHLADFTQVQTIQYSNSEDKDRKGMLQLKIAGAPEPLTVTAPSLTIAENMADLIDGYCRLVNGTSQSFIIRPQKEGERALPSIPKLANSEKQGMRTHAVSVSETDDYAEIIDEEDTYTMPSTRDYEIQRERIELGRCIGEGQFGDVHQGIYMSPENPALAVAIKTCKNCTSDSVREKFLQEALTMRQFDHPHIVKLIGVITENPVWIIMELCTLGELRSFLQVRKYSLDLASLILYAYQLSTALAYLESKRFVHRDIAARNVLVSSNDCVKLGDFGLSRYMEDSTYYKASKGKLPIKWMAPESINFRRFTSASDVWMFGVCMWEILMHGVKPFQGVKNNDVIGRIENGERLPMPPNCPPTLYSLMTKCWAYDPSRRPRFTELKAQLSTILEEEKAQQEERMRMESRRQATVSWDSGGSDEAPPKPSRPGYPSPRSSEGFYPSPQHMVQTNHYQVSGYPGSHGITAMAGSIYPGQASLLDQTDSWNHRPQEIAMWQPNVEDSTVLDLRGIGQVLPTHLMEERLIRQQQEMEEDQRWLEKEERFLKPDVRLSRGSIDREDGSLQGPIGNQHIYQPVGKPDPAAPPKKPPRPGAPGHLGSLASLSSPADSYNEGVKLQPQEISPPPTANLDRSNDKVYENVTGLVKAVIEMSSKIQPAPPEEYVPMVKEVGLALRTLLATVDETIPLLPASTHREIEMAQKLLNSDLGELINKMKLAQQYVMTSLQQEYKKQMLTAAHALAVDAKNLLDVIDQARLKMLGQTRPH
# Chain of Follistatin (Homo sapiens) (P19883 whole entry, looked up): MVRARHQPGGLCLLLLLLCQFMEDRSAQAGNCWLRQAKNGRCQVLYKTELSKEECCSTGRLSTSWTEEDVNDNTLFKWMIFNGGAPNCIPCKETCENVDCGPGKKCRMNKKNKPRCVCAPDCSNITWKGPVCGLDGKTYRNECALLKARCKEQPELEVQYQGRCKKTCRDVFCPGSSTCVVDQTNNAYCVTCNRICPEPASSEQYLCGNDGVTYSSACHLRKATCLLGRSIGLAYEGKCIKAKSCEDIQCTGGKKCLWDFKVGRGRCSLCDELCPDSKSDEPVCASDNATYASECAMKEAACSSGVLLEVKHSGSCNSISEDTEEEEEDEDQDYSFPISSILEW
# Chain of Albumin (Bos taurus) (P02769 whole entry, looked up): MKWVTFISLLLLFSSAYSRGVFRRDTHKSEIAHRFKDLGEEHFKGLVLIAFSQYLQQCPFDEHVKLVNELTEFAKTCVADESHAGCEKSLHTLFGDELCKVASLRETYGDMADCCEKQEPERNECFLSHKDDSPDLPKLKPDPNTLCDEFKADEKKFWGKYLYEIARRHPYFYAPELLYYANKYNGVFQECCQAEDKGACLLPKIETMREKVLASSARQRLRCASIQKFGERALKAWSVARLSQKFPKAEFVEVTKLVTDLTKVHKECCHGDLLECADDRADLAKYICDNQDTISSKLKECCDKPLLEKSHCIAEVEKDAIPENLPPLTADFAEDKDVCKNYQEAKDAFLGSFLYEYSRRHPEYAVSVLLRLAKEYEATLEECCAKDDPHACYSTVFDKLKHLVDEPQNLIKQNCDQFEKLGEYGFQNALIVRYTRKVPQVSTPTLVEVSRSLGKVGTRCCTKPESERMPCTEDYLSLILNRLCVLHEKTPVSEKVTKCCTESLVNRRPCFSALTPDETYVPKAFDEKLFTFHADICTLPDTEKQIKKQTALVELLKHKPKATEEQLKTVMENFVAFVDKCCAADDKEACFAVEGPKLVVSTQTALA
# Chain of Concanavalin-A (Canavalia ensiformis) (P02866 whole entry, looked up): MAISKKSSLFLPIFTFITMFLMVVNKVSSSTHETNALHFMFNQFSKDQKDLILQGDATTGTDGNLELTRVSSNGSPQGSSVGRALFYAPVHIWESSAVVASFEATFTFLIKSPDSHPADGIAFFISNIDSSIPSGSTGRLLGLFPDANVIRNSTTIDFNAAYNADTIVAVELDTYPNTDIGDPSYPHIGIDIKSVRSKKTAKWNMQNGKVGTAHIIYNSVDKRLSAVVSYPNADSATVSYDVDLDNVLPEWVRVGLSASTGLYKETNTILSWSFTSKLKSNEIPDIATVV
SMILES,composite z-score (Albumin (Bos taurus)),composite Z-score [1],composite z-score [2],composite z-score [3],composite z-score [4],composite z-score [5],composite z-score [6],composite z-score (Sam68 (KHDRBS1)),composite z-score [7],composite z-score [8],composite z-score [9],composite z-score [10],composite z-score [11],composite z-score [12],composite z-score [13],composite z-score [14],z-score [15],composite z-score (Lefty1),composite z-score [16],z-score [17]
CN(C)CCCCCCNC(=O)[C@@H]1C[C@@H]2C(=O)N3CCC[C@H]3C(=O)N2[C@@H]1c1cccc(OCCO)c1,-0.694,0.759 (inactive),0.278,-0.13,0.591,2.73,0.87,1.31,1.42,1.13,2.58,1.23,0.338,0.552,1.37,1.58,-0.17,1.48,1.1,-0.138 (inactive)
C=CCN1C(=O)[C@]2(CCC(=O)OC(C)(C)C)N=C(c3ccc(OCCCO)cc3)O[C@@H]2c2ccccc21,-0.361,-0.014 (inactive),0.185,-0.118,0.256,1.38,0.023,0.587,0.281,1.14,2.42,0.944,0.469,0.317,1.19,-0.132,0.859,0.467,0.27,-5.66 (inactive)
CCCCCCCCCC(O)C1C=CC2C(=O)N(c3ccccc3)C(=O)C2N1Nc1cc(OC)c(OC)c(OC)c1 (stereo not given),0.168,0.182 (inactive),-0.0751,-0.14,0.528,2.25,-0.354,0.683,-0.919,0.932,0.374,0.675,0.636,0.585,0.0214,-1.09,-0.512,-0.312,0.172,-1.96 (inactive)
C=CCC(OC(C)=O)[C@@H]1[C@@H](N(Cc2ccc(-c3cccc(C(F)(F)F)c3)o2)C(=O)Cc2ccc(OC)cc2)c2cc(OCCCO)ccc2N1C(=O)c1ccc(-c2ccccc2)cc1 (stereo not given in full),0.0925,-0.4 (inactive),0.0711,0.0178,0.251,0.206,-0.155,0.272,0.121,-0.94,-0.0127,-0.501,-0.326,-0.771,0.569,0.119,0.0544,0.0533,-0.402,0.244 (inactive)
Cc1ccc(S[C@]2(C(=O)NC(C)C)CC(=O)N(Cc3cc(C(F)(F)F)cc(C(F)(F)F)c3)[C@@H]2c2ccc(CO)cc2)cc1,-0.0844,-0.459 (inactive),-0.384,-0.126,0.241,0.596,0.293,-0.374,-1.19,-0.534,-0.254,-0.629,-0.734,-0.983,-1.33,-0.977,0.605,-0.67,0.0491,-0.222 (inactive)
CCCC=C(CCC)[C@@H](NS(=O)(=O)c1ccc(C(F)(F)F)cc1)c1ccccc1,-0.127,0.404 (inactive),0.149,0.115,0.0051,1.34,-0.122,0.42,-0.732,0.277,0.294,0.887,0.672,0.698,0.225,-0.148,-2.69,-0.141,0.663,2.72 (inactive)
